Compounds with a hit are over-represented: about 2.7% of the library has one in this group of screens.
S2 tox: reduces viability in counter-screen for ATXN expression inhibitors. S2 cells (HEK-293 line with an ATXN2-luciferase reporter) viability, CellTiter-Fluor protease fluorescence, 24 h. Potency, µM (highest dose often 56.7 µM), actives largely listed as cytotoxic. 400,000 compounds, 0.49% hits. AID 651635; also: nearly all actives have a fitted effect of over 40% in size
HepG2 tox-1: counter-screen for TGF-b inhibitors: cytotoxicity in HepG2 cells; AID 588856; Potency, µM (doses to about 46.1 µM), for inactives: top-dose activity change, negative = cytotoxicity, most hits filed as cytotoxic; 410,000 compounds, 0.76% hits; HepG2 CAGA-GFP viability, ATP luminescence, 18 h
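CellTiter-Glo luminescence gave cytotoxicity after 18 hours at 37 degrees C. The cells were HepG2 CAGA-GFP in 1% FBS DMEM, stimulated with 500 pg/mL TGF-beta after compound addition. %Activity was normalised to no-cell wells (complete cell-killing) and DMSO (no toxicity), and curves were fitted and classified.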
ATXN2 expr inh: inhibitors of ATXN2 expression. HEK-293 ATXN2-luciferase reporter, luminescence, 24 h. Potency, µM (doses to about 57 µM), for the others: at the top dose activity change, negative = inhibition, hits mostly inhibitors. 360,000 compounds, 0.72% hits. AID 1745845; also: % is scaled to controls: 0 for no effect and ±100 for the full control effect; nearly all actives have a fitted effect of over 55% in size
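qHTS (up to 57 uM final) was run with 24 h compound exposure of reporter cells at 37 °C. Each well was multiplexed: SteadyGlo luminescence measured ATXN2-luciferase expression after a fluorogenic Gly-Phe-AFC viability readout (25 uM final).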
TGFb SMAD3 inh: TGF-b pathway inhibition; HepG2 CAGA-GFP TGF-b/SMAD3 reporter, GFP fluorescence, 18 h; TGF-beta stimulated, 500 pg/mL final; Potency, µM (highest dose often 46.1 µM), without a hit: at the highest dose activity, negative = inhibition, usual class: inhibitors; 410,000 compounds, 1.2% hits; AID 588855; also: % is scaled to controls: 0 for no effect and ±100 for the full control effect; nearly all actives have a fitted effect of over 65% in size
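GFP signal (ex488/em500-530) from TGF-beta-stimulated HEPG2 CAGA-GFP cells, 500 pg/mL final, 18 h at 37 degrees C in DMEM plus 1% FBS, normalized to unstimulated and DMSO-stimulated controls.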
ALOX12 inh: blocks human arachidonate 12S-lipoxygenase | P18054 | purified 12hLO, xylenol orange hydroperoxide absorbance | Potency, µM (top dose mostly 108 µM), for the others: top-dose activity change, negative = inhibition, actives largely listed as inhibitors | 580,000 compounds, 1.1% hits | AID 1671190; also: % is scaled to controls: 0 for no effect and ±100 for the full control effect
Target sequence (P18054 whole entry, looked up): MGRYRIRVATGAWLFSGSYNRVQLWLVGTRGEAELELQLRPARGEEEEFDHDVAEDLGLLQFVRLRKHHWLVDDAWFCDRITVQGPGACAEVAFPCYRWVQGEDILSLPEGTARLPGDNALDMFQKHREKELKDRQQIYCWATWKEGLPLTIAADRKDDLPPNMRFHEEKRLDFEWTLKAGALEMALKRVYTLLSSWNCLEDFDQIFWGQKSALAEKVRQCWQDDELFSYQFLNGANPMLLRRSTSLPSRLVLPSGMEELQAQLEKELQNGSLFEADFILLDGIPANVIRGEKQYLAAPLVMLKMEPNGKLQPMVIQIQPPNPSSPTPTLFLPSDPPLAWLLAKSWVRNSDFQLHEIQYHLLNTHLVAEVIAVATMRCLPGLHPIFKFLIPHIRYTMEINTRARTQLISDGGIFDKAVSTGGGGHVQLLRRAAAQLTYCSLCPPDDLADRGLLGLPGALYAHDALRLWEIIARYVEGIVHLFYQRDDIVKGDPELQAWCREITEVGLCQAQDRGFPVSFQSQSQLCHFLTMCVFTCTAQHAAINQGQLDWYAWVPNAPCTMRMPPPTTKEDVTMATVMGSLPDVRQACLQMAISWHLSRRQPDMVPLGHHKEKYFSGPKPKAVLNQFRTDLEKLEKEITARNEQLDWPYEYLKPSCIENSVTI
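Purified human 12hLO at 150 nM in 25 mM Hepes, 0.01% Triton X-100, pH 7.0, preincubated 15 min at room temperature with compound. Reaction started with 40 uM arachidonic acid, 30 min at room temperature. Hydroperoxide measured by Fe-xylenol orange, 573/405 nm absorbance ratio.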
TGFb confirm: TGF-b pathway inhibition, cherry-pick retest; shares compounds with TGFb SMAD3 inh; HepG2 CAGA-GFP TGF-b reporter, GFP fluorescence, 18 h; cells stimulated with TGF-beta, 500 pg/mL; Potency, µM (doses to about 46.1 µM), for inactives: at the top dose activity, negative = inhibition, most hits filed as inhibitors; 1,600 compounds, 63% hits; also: % is scaled to controls: 0 for no effect and ±100 for the full control effect; nearly all actives have a fitted effect of over 65% in size
HepG2 tox-2: HepG2 cytotoxicity, TGF-b inhibitor counterscreen; AID 720535; 1,600 compounds, 27% hits; Potency, µM (doses to about 46.1 µM), for the others: top-dose activity, negative = cytotoxicity, most hits filed as inhibitors; HepG2 CAGA-GFP viability, ATP luminescence, 18 h; cells stimulated with TGF-beta, 500 pg/mL; shares compounds with TGFb SMAD3 inh; also: % is scaled to controls: 0 for no effect and ±100 for the full control effect; nearly all actives have a fitted effect of over 70% in size
CCL64 TGFb inh: TGF-b inhibition, CCL64 orthogonal assay; CCL64 CAGA-GFP reporter, TGF-b stimulated, GFP fluorescence, 18 h; Potency, µM (doses to about 46.1 µM), without a hit: at the top dose activity, negative = inhibition, hits mostly inhibitors; 1,600 compounds, 41% hits; shares compounds with TGFb SMAD3 inh; AID 720536; also: nearly all actives have a fitted effect of over 65% in size
COP TGFb inh: validation of TGF-b inhibitors in HepG2 COP promoter reporter. HepG2 COP-GFP TGF-b reporter, GFP fluorescence, 18 h; cells stimulated by added recombinant TGF-beta. 1,600 compounds, 3% hits. shares compounds with TGFb SMAD3 inh. Potency, µM (series often up to 46.1 µM), for the others: at the top dose activity, negative = inhibition, most hits filed as inhibitors. AID 720537; also: nearly all actives have a fitted effect of over 70% in size
* hit, by the source's call; [ ] = dose if it differs, or a comment. Calls follow the shape of the dose curve; as a rule, active = well fitted curve in the direction sought with a large enough effect; inconclusive = small, poorly fitted or top-dose-only effect, or another doubt; inactive = no such curve, though single readings can be large; an effect the other way counts as inactive or inconclusive. Potency is read from the fitted curve at half-maximal effect.

How did COc1cccc2c1C(=O)c1c(O)c3c(c(O)c1C2=O)CC(O)(C(C)=O)CC3OC1CC(N(C)C)C(O)C(C)O1 (centres undefined) do in these assays?
S2 tox: inconclusive; HepG2 tox-1: -42.5%; ATXN2 expr inh: inconclusive; TGFb SMAD3 inh: 0.794µM*; ALOX12 inh: 5.2%; TGFb confirm: 0.259µM*; HepG2 tox-2: 0.326µM*; CCL64 TGFb inh: 1.03µM*; COP TGFb inh: inconclusive

Results for O=S(=O)(NCCOc1ccccc1Cl)c1ccc2oc3ccccc3c2c1 ?
S2 tox: inactive; HepG2 tox-1: -28.6%; ATXN2 expr inh: 2.1%; TGFb SMAD3 inh: 15.8µM*; ALOX12 inh: 0.0%; TGFb confirm: 18.4µM*; HepG2 tox-2: inconclusive; CCL64 TGFb inh: inconclusive; COP TGFb inh: 88.0%

How did CC(C)(C)OC(=O)N1CCC(NC(=O)c2[nH]cnc2C(=O)Nc2ccccc2)CC1 do in these assays?
S2 tox: inconclusive; HepG2 tox-1: 5.6%; ATXN2 expr inh: inconclusive; TGFb SMAD3 inh: 12.6µM*; ALOX12 inh: -0.1%; TGFb confirm: inconclusive; HepG2 tox-2: inconclusive; CCL64 TGFb inh: inconclusive; COP TGFb inh: 22.3%

How did C=CCNC(=O)c1onc(CSc2ccc(F)cc2)c1C(=O)NCCOC do in these assays?
S2 tox: inactive; HepG2 tox-1: 1.9%; ATXN2 expr inh: -1.3%; TGFb SMAD3 inh: inconclusive; ALOX12 inh: -13.0%; TGFb confirm: -7.3%; HepG2 tox-2: 2.2%; CCL64 TGFb inh: 12.4%; COP TGFb inh: -0.7%

How did CCOc1ccc(C(C)=O)cc1CN(C)CC(=O)Nc1ccc(Cl)cc1 do in these assays?
ALOX12 inh: -21.2%

Results for COC(=O)C1=CNC=C(C(=O)OC)C1c1ccc(F)c(F)c1 ?
ALOX12 inh: 40.5%

What do the screens show for `C[C@]12c3[nH]c4cc(-c5ccco5)ccc4c3CCN1C(=O)[C@@H](CC(=O)NCc1cccc(C(F)(F)F)c1)C[C@@H]2C(=O)N1CCCCC1`?
S2 tox: inconclusive; HepG2 tox-1: -28.3%; ATXN2 expr inh: inconclusive; TGFb SMAD3 inh: 7.94µM*; ALOX12 inh: -20.6%; TGFb confirm: 16.4µM*; HepG2 tox-2: inconclusive; CCL64 TGFb inh: inconclusive; COP TGFb inh: 54.9%

How did Cc1noc(C)c1COc1ccccc1C(=O)N(C)Cc1ccc(C(C)(C)C)cc1 do in these assays?
S2 tox: inactive; HepG2 tox-1: -26.5%; TGFb SMAD3 inh: 11.2µM*; ALOX12 inh: inconclusive; TGFb confirm: 16.4µM*; HepG2 tox-2: inconclusive; CCL64 TGFb inh: inconclusive; COP TGFb inh: 43.9%

How did COc1ccccc1-n1nnc(C(=O)OCc2cc(C)ccc2C)c1C do in these assays?
ALOX12 inh: 5.2%

Results for O=C(Nc1cccc(S(=O)(=O)N2CCCCC2)c1)c1cccc2cccnc12 ?
ALOX12 inh: -1.5%

How did Cc1cccc(C)c1NC(=O)CCCSc1nnc(-c2ccc(F)cc2)n1-c1ccccc1 do in these assays?
S2 tox: inactive; HepG2 tox-1: -36.6%; ATXN2 expr inh: -4.8%; TGFb SMAD3 inh: 7.94µM*; ALOX12 inh: -19.1%; TGFb confirm: inconclusive; HepG2 tox-2: -24.8%; CCL64 TGFb inh: inconclusive; COP TGFb inh: 18.2%

How did O=C(CCc1cccnc1)NCC1CC1 do in these assays?
ALOX12 inh: -23.2%

What do the screens show for `Cc1ccccc1NC1=NCC(c2ccc([N+](=O)[O-])cc2)S1` (centres undefined)?
S2 tox: inconclusive; HepG2 tox-1: -0.2%; ATXN2 expr inh: -35.9%; TGFb SMAD3 inh: 4.47µM*; ALOX12 inh: -10.7%; TGFb confirm: 13µM*; HepG2 tox-2: inconclusive; CCL64 TGFb inh: 8.2µM*; COP TGFb inh: 65.2%

Results for Cc1ccc(-n2nnnc2Sc2ccc(S(=O)(=O)NCCN(C)C)cc2[N+](=O)[O-])cc1 ?
S2 tox: inconclusive; HepG2 tox-1: 8.91µM*; ATXN2 expr inh: inconclusive; TGFb SMAD3 inh: 1.58µM*; ALOX12 inh: -10.3%; TGFb confirm: 7.31µM*; HepG2 tox-2: 20.6µM*; CCL64 TGFb inh: 5.8µM*; COP TGFb inh: inconclusive

How did COc1cccc(Nc2nc3ccccc3c(=O)[nH]2)c1 do in these assays?
S2 tox: inconclusive; HepG2 tox-1: -4.4%; ATXN2 expr inh: -11.6%; TGFb SMAD3 inh: -63.4%; ALOX12 inh: -13.0%

What do the screens show for `O=C(Cc1ccccc1)NCc1ccc2c(c1)OCO2`?
S2 tox: inactive; HepG2 tox-1: 1.9%; ATXN2 expr inh: 15.9%; TGFb SMAD3 inh: -4.8%; ALOX12 inh: -10.3%

What do the screens show for `CCNc1cc(N2CCC(CCC(=O)N3CCN(c4ncccn4)CC3)CC2)ncn1`?
ALOX12 inh: -2.0%

What do the screens show for `O=S(=O)(c1c(Cl)cccc1Cl)N1CCNCC1`?
ALOX12 inh: 1.3%

Results for CN=c1sc2c(n1C)C(=O)c1ccccc1C2=O ?
HepG2 tox-1: 2.24µM*; ATXN2 expr inh: inconclusive; TGFb SMAD3 inh: 1.41µM*; ALOX12 inh: -0.5%; TGFb confirm: 1.84µM*; HepG2 tox-2: 2.59µM*; CCL64 TGFb inh: 5.17µM*; COP TGFb inh: 4.61µM*

Results for CC1(C)CC(=O)C2=C(C1)OC(N)=C(C#N)C2c1cccc(O)c1 (centres undefined) ?
ALOX12 inh: -9.7%

What do the screens show for `COc1cccc(C2C3=C(N=c4s/c(=C\c5cccc(O)c5)c(=O)n42)c2ccccc2CC3)c1OC` (centres undefined)?
S2 tox: inactive; HepG2 tox-1: -27.0%; ATXN2 expr inh: -0.1%; TGFb SMAD3 inh: 17.8µM*; ALOX12 inh: inconclusive; TGFb confirm: 5.8µM*; HepG2 tox-2: inconclusive; CCL64 TGFb inh: 2.91µM*; COP TGFb inh: 30.6%

Results for Cc1ccc2nc(SCC(=O)Nc3cc(C(F)(F)F)ccc3N3CCOCC3)[nH]c2c1 ?
S2 tox: inconclusive; HepG2 tox-1: -20.0%; ATXN2 expr inh: -19.8%; TGFb SMAD3 inh: 10µM*; ALOX12 inh: -5.0%; TGFb confirm: 1.84µM*; HepG2 tox-2: -8.8%; CCL64 TGFb inh: 0.731µM*; COP TGFb inh: -18.5%

Assay outcomes: PubChem BioAssay, National Center for Advancing Translational Sciences (NCATS)
